# Data: PubChem BioAssay (EPA / NIEHS)
# Calls of active or inactive are those of the source. The calls were made as follows: active = hit-call score of the fitted dose curve at least 0.9, where 1 is the maximum; inactive = score below 0.9.
# Tests used:
# Conditions in all cases: mRNA level, 48 h; actives raise or lower the signal
# CYP2E1 (gene 1571) = assay: LTEA_HepaRG_CYP2E1: Life Technologies and Expression Analysis (LTEA) Assay for CYP2E1 using HepaRG (AID 2283485)
# Summary of the method: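 Readout is qRT-PCR of CYP2E1 mRNA, normalized to three housekeeping genes and fitted bidirectionally against 0.5% DMSO. HepaRG cells were dosed 48 h at eight concentrations, highest 100 uM with half-log dilutions.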
# CYP4A11 (gene 1579) = assay: LTEA_HepaRG_CYP4A11: Life Technologies and Expression Analysis (LTEA) Assay for CYP4A11 using HepaRG (AID 2283486)
# Summary of the method: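 Readout is CYP4A11 transcript level by qRT-PCR, normalized to three housekeeping genes and fitted bidirectionally against 0.5% DMSO. Human HepaRG cells were treated 48 h, in duplicate, with an 8-point half-log series topping at 100 uM.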
# [1] = read-out: Cytochrome P450 3A4 (Homo sapiens) (UniProt P08684); assay: LTEA_HepaRG_CYP3A4: Life Technologies and Expression Analysis (LTEA) Assay for CYP3A4 using HepaRG (AID 2283487)
# Summary of the method: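 CYP3A4 transcript measured by TaqMan qRT-PCR and normalized to three housekeeping genes after 48 h chemical exposure of human HepaRG cells. Top concentration 100 uM, half-log steps, 0.5% DMSO vehicle; gain or loss fitted against DMSO baseline.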
# [2] = read-out: DNA damage-inducible transcript 3 (DDIT3), DDIT3 (gene 1649); assay: LTEA_HepaRG_DDIT3: Life Technologies and Expression Analysis (LTEA) Assay for DNA damage-inducible transcript 3 (DDIT3) using HepaRG (AID 2283488)
# Summary of the method: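 Cells are human HepaRG liver cells treated for 48 h with eight half-log concentrations up to 100 uM in 0.5% DMSO. Transcript levels come from qRT-PCR normalized to three housekeeping genes, with activity fitted in both directions relative to vehicle.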
# [3] = read-out: Pro-epidermal growth factor (Homo sapiens) (UniProt P01133); assay: LTEA_HepaRG_EGF: Life Technologies and Expression Analysis (LTEA) Assay for Epidermal growth factor (EGF) using HepaRG (AID 2283489)
# Summary of the method: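 EGF transcript measured by Fluidigm TaqMan qRT-PCR with three housekeeping genes for normalization, 48 h after dosing HepaRG cultures in duplicate (top 100 uM, half-log steps, 0.5% DMSO vehicle). Gain or loss relative to DMSO fitted.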
# [4] = read-out: Early growth response protein 1 (EGR1) transcription factor, EGR1 (gene 1958); assay: LTEA_HepaRG_EGR1: Life Technologies and Expression Analysis (LTEA) Assay for Early growth response protein 1 (EGR1) transcription factor using HepaRG (AID 2283490)
# Summary of the method: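 EGR1 transcript levels quantified by qRT-PCR (Fluidigm arrays) against three housekeeping genes after 48 h chemical exposure of HepaRG cells. Eight-point half-log series topping at 100 uM, 0.5% DMSO vehicle, analyzed for gain or loss.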
# [5] = read-out: Ezrin (EZR), EZR (gene 7430); assay: LTEA_HepaRG_EZR: Life Technologies and Expression Analysis (LTEA) Assay for Ezrin (EZR) using HepaRG (AID 2283491)
# Summary of the method: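 HepaRG, 48 h chemical exposure, 8-pt half-log series from 100 uM, 0.5% DMSO vehicle, duplicates. Read-out: EZR mRNA by TaqMan qRT-PCR (Fluidigm array), housekeeping-normalized; bidirectional curve fit vs DMSO baseline.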
# [6] = read-out: Cytochrome P450 3A7 (Homo sapiens) (UniProt P24462); assay: LTEA_HepaRG_CYP3A7: Life Technologies and Expression Analysis (LTEA) Assay for CYP3A7 using HepaRG (AID 2283492)
# Summary of the method: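 CYP3A7 transcript measured by qRT-PCR (ACTB, GAPDH, POLR2A normalization) after 48 h chemical exposure of HepaRG cells in duplicate. Eight half-log concentrations, maximum 100 uM, 0.5% DMSO vehicle; bidirectional curve fitting against DMSO baseline.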
# CYP3A5 (gene 1577) = assay: LTEA_HepaRG_CYP3A5: Life Technologies and Expression Analysis (LTEA) Assay for CYP3A5 using HepaRG (AID 2283493)
# Summary of the method: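 Human HepaRG hepatic cells receive 48 h chemical treatment at eight concentrations (half-log steps from 100 uM) in 0.5% DMSO. Expression of CYP3A5 is quantified by Fluidigm qRT-PCR and normalized to three reference genes.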
# [7] = read-out: Fatty Acid-Binding Protein 1 (FABP1), FABP1 (gene 2168); assay: LTEA_HepaRG_FABP1: Life Technologies and Expression Analysis (LTEA) Assay for Fatty Acid-Binding Protein 1 (FABP1) using HepaRG (AID 2283494)
# Summary of the method: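 FABP1 expression by TaqMan qRT-PCR, normalised to three housekeeping genes, in HepaRG cells after 48 h chemical treatment. Eight-point half-log series topping at 100 uM in 0.5% DMSO, duplicates; gain or loss fitted relative to vehicle.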
# [8] = read-out: Cytochrome P450 4A22 (Homo sapiens) (UniProt Q5TCH4); assay: LTEA_HepaRG_CYP4A22: Life Technologies and Expression Analysis (LTEA) Assay for Cytochrome P450 4A22 (CYP4A22) using HepaRG (AID 2283495)
# Summary of the method: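 Gene expression measured by qRT-PCR against three housekeeping genes (ACTB, GAPDH, POLR2A), with gain or loss fitted relative to 0.5% DMSO vehicle. HepaRG cultures received 48 h chemical treatment, top concentration 100 uM, half-log steps, duplicate wells.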
# [9] = read-out: Cytochrome P450 7A1 (Homo sapiens) (UniProt P22680); assay: LTEA_HepaRG_CYP7A1: Life Technologies and Expression Analysis (LTEA) Assay for Cytochrome P450 7A1 (CYP7A1) using HepaRG (AID 2283496)
# Summary of the method: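 HepaRG, 48 h exposure, 8-pt half-log series from 100 uM, 0.5% DMSO vehicle, duplicates. Readout: TaqMan qRT-PCR mRNA vs three housekeeping genes; bidirectional curve fit against DMSO baseline.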
# [10] = read-out: Glutathione S-Transferase (GSTA2), GSTA2 (gene 2939); assay: LTEA_HepaRG_GSTA2: Life Technologies and Expression Analysis (LTEA) Assay for Glutathione S-Transferase (GSTA2) using HepaRG (AID 2283497)
# Summary of the method: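 GSTA2 transcript levels came from Fluidigm TaqMan qRT-PCR normalized to three housekeeping genes, fitted in both directions against DMSO. HepaRG cultures received chemicals for 48 h in serum-free induction medium (0.5% DMSO), 8 half-log concentrations up to 100 uM, duplicate.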
# [11] = read-out: Glutamate-cysteine ligase catalytic (GCLC), GCLC (gene 2729); assay: LTEA_HepaRG_GCLC: Life Technologies and Expression Analysis (LTEA) Assay for Glutamate-cysteine ligase catalytic (GCLC) using HepaRG (AID 2283498)
# Summary of the method: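 Expression by TaqMan qRT-PCR, normalized to three housekeeping genes (ACTB, GAPDH, POLR2A), with up- or down-regulation fitted against DMSO. HepaRG cells dosed in duplicate for 48 h with 8 half-log concentrations up to 100 uM, vehicle 0.5% DMSO.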
# [12] = read-out: growth arrest and DNA damage 45 (GADD45G), GADD45G (gene 10912); assay: LTEA_HepaRG_GADD45G: Life Technologies and Expression Analysis (LTEA) Assay for growth arrest and DNA damage 45 (GADD45G) using HepaRG (AID 2283499)
# Summary of the method: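 GADD45G transcript level by qRT-PCR (housekeeping-normalized: ACTB, GAPDH, POLR2A) after 48 h chemical treatment of a single HepaRG lot in serum-free induction medium; eight-point half-log series up to 100 uM in 0.5% DMSO, duplicates, up- or down-regulation scored.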
# [13] = read-out: Glutamate-cysteine ligase regulatory (GCLM), GCLM (gene 2730); assay: LTEA_HepaRG_GCLM: Life Technologies and Expression Analysis (LTEA) Assay for Glutamate-cysteine ligase regulatory (GCLM) using HepaRG (AID 2283500)
# Summary of the method: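 Endpoint is GCLM transcript level by qRT-PCR, normalized to three housekeeping genes, after 48 h chemical exposure of human HepaRG cells (0.5% DMSO vehicle, top 100 uM, half-log dilutions). Fitting was bidirectional relative to DMSO.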
# [14] = read-out: Glutathione S-transferase M3 (GSTM3), GSTM3 (gene 2947); assay: LTEA_HepaRG_GSTM3: Life Technologies and Expression Analysis (LTEA) Assay for Glutathione S-transferase M3 (GSTM3) using HepaRG (AID 2283501)
# Summary of the method: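 GSTM3 transcript levels came from Fluidigm TaqMan qRT-PCR normalized to three housekeeping genes, fitted in both directions against DMSO. HepaRG cultures received chemicals for 48 h in serum-free induction medium (0.5% DMSO), 8 half-log concentrations up to 100 uM, duplicate.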
# [15] = read-out: Heat shock 70 kDa protein 1 (HSPA1A), gene 3303; assay: LTEA_HepaRG_HSPA1A: Life Technologies and Expression Analysis (LTEA) Assay for Heat shock 70 kDa protein 1 (HSPA1A) using HepaRG (AID 2283502)
# Summary of the method: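 Cells were plated and cultured for 48 h, then switched to serum-free induction medium. Chemicals were added at eight half-log concentrations up to 100 uM for 48 h. RNA was then isolated and HSPA1A measured by qRT-PCR with bidirectional curve fitting against DMSO.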
# [16] = read-out: Hypoxia-inducible factor 1-alpha (Homo sapiens) (UniProt Q16665); assay: LTEA_HepaRG_HIF1A: Life Technologies and Expression Analysis (LTEA) Assay for Hypoxia-inducible factor 1 (HIF1A) Trancription factor using HepaRG (AID 2283503)
# Summary of the method: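 HIF1A transcript level read by qRT-PCR (ACTB, GAPDH, POLR2A normalization) after 48 h chemical exposure of HepaRG cultures. Eight half-log concentrations, top 100 uM, 0.5% DMSO vehicle, duplicates; bidirectional curve fit against DMSO baseline.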
# [17] = read-out: 3-Hydroxy-3-Methylglutaryl-CoA Synthase 2 (HMGCS2), HMGCS2 (gene 3158); assay: LTEA_HepaRG_HMGCS2: Life Technologies and Expression Analysis (LTEA) Assay for 3-Hydroxy-3-Methylglutaryl-CoA Synthase 2 (HMGCS2) using HepaRG (AID 2283504)
# Summary of the method: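 Readout is HMGCS2 transcript by qRT-PCR, housekeeping-normalised (ACTB/GAPDH/POLR2A) and fitted bidirectionally against 0.5% DMSO. Differentiated HepaRG cells received chemicals 48 h, duplicate wells, eight half-log concentrations topping at 100 uM.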
# Sequence of Cytochrome P450 3A7 (Homo sapiens) (P24462 whole entry, looked up): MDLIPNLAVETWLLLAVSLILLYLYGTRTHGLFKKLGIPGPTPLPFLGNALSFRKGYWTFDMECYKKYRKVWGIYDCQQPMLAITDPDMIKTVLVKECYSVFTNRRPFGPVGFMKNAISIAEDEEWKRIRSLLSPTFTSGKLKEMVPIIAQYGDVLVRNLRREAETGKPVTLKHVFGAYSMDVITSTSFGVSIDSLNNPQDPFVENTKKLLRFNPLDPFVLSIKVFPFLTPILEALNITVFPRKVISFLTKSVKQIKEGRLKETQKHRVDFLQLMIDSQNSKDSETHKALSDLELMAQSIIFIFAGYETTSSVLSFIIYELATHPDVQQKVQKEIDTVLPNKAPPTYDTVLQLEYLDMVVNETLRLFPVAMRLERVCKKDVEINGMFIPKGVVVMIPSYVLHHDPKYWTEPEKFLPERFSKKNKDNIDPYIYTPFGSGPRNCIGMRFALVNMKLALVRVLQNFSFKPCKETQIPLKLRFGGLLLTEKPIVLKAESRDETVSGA
# Sequence of Hypoxia-inducible factor 1-alpha (Homo sapiens) (Q16665 whole entry, looked up): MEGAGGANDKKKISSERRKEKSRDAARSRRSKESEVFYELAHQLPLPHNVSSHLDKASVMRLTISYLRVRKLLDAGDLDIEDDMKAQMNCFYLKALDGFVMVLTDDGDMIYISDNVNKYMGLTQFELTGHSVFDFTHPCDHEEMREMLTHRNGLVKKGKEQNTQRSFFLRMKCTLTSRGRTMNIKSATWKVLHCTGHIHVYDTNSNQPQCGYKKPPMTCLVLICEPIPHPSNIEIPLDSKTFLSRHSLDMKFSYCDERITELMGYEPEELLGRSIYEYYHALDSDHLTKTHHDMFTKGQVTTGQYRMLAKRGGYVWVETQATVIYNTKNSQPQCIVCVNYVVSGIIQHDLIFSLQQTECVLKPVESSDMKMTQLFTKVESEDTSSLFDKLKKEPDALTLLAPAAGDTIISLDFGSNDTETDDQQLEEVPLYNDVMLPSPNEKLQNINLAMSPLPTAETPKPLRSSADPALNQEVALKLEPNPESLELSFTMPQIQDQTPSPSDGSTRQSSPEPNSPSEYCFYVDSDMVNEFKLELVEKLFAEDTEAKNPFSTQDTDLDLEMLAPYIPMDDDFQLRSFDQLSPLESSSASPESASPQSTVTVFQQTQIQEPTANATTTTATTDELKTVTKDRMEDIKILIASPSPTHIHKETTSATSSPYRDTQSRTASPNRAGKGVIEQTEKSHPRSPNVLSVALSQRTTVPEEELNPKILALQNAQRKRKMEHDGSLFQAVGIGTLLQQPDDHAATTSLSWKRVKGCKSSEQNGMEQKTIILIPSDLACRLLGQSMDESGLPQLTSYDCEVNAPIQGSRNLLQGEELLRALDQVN
# Sequence of Cytochrome P450 3A4 (Homo sapiens) (P08684 whole entry, looked up): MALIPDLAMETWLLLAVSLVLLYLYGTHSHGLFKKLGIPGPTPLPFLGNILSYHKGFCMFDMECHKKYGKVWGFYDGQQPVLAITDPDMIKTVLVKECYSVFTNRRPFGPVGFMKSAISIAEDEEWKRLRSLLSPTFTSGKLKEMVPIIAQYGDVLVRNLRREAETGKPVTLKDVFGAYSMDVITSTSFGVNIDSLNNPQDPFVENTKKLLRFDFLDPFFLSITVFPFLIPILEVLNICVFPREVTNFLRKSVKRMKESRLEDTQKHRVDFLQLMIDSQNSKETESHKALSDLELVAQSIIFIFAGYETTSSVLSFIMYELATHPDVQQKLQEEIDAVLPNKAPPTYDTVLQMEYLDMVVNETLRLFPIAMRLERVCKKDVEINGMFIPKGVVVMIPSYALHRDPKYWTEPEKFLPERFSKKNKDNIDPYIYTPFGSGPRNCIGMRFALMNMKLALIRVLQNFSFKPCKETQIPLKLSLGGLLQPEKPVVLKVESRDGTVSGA
smiles,measurement,setting,value
CCOC(N)=O,outcome,CYP2E1 (gene 1571),inactive
same,outcome,CYP4A11 (gene 1579),inactive
same,outcome,[1],inactive
same,outcome,[2],inactive
same,outcome,[3],inactive
same,outcome,[4],inactive
same,outcome,[5],inactive
same,outcome,[6],inactive
same,outcome,CYP3A5 (gene 1577),inactive
same,outcome,[7],inactive
same,outcome,[8],inactive
same,outcome,[9],inactive
same,outcome,[10],inactive
same,outcome,[11],inactive
same,outcome,[12],inactive
same,outcome,[13],inactive
same,outcome,[14],inactive
same,outcome,[15],inactive
same,outcome,[16],inactive
same,outcome,[17],inactive
Cc1ncc([C@@H](CCCCCCc2ccc3c(n2)NCCC3)CC(=O)O)cn1,AC50,CYP2E1 (gene 1571),50 µM (active)
same,AC50,CYP4A11 (gene 1579),15.7 µM (active)
same,AC50,[1],31 µM (active)
same,outcome,[2],inactive
same,outcome,[3],inactive
same,outcome,[4],inactive
same,outcome,[5],inactive
same,outcome,[6],inactive
same,outcome,CYP3A5 (gene 1577),inactive
same,outcome,[7],inactive
same,outcome,[8],inactive
same,outcome,[9],inactive
same,outcome,[10],inactive
same,outcome,[11],inactive
same,outcome,[12],inactive
same,outcome,[13],inactive
same,outcome,[15],inactive
same,outcome,[16],inactive
same,outcome,[17],inactive
CCCCN1C(=O)[C@@H]([C@H](O)C2CCCCC2)NC(=O)C12CCN(Cc1ccc(Oc3ccc(C(=O)O)cc3)cc1)CC2,AC50,CYP2E1 (gene 1571),3.86 µM (active)
same,AC50,CYP4A11 (gene 1579),2.41 µM (active)
same,AC50,[1],1.82 µM (active)
same,AC50,[2],3.66 µM (active)
same,AC50,[3],9.39 µM (active)
same,outcome,[4],inactive
same,outcome,[5],inactive
same,AC50,[6],2.38 µM (active)
same,AC50,CYP3A5 (gene 1577),1.9 µM (active)
same,AC50,[7],2.84 µM (active)
same,AC50,[8],3.35 µM (active)
same,AC50,[9],2.15 µM (active)
same,AC50,[10],2.39 µM (active)
same,AC50,[11],2.25 µM (active)
same,AC50,[12],4.63 µM (active)
same,AC50,[14],4.76 µM (active)
same,AC50,[15],1.8 µM (active)
same,outcome,[16],inactive
same,AC50,[17],5.05 µM (active)
